Pf growth 48h: Primary qHTS for delayed death inhibitors of the malarial parasite plastid, 48 hour incubation; Potency, µM (series often up to 28.7 µM), for the others: at the top dose activity change, negative = inhibition, hits mostly inhibitors; 310,000 tested, 5.9% active; P. falciparum luciferase growth in erythrocytes, 48 h; further: on the % scale 0 is the no-effect control and ±100 the full control effect
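Growth was read as firefly luciferase luminescence after a 48 h, 37 C, 5% CO2 exposure of compounds to reporter-bearing P. falciparum cultures (0.1% parasitemia, 2% hematocrit final) in Albumax-supplemented RPMI 1640.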
SARS PLP yeast: qHTS of Yeast-based Assay for SARS-CoV PLP. 330,000 tested, 0.19% active. Potency, µM (titrated, usually from 32.9 µM), for the others: at the highest dose activity, positive = growth rescue, most hits filed as activators. AID 485353, 2010. S. cerevisiae expressing SARS-CoV PLpro, growth rescue; calls by dose curve; further: 0% is about no effect; nearly all actives have a fitted effect of over 55% in size
Sm TGR inh: qHTS Assay for the Inhibitors of Schistosoma Mansoni Peroxiredoxins. Schistosoma mansoni thioredoxin glutathione reductase (TGR), Q962Y6. purified TGR, DTNB reduction, TNB absorbance 405 nm. 360,000 tested, 3% active. Potency, µM (series often up to 114 µM), for the others: at the top dose activity change, negative = inhibition, actives largely listed as inhibitors; further: on the % scale 0 is the no-effect control and ±100 the full control effect; nearly all actives have a fitted effect of over 60% in size
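First, TGR (20 nM dispensed) and NADPH were mixed with compound. Second, a 15 min room-temperature incubation followed. Third, further NADPH and then DTNB were added to start the reaction. Finally, TNB absorbance was monitored kinetically.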
Pf growth 96h: Primary qHTS for delayed death inhibitors of the malarial parasite plastid, 96 hour incubation; P. falciparum luciferase reporter growth, 96 h; Potency, µM (doses to about 28.7 µM), for inactives: top-dose activity change, negative = inhibition, most hits filed as inhibitors; 320,000 tested, 6.9% active; AID 504834, 2011; further: on the % scale 0 is the no-effect control and ±100 the full control effect
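Plates of compound plus infected erythrocytes (2% hematocrit, 0.05% parasitemia final) incubate 96 hours, 37 C, 5% CO2. Detection reagent added; reduced luminescence from the parasites' luciferase reporter flags inhibition.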
Starred values were filed as active, the others as inactive. This is a sample that favours compounds with a hit; in the whole collection about 12% have one here. Unless noted, the call rests on the fitted dose curve; in most records, active means well fitted curve in the direction sought with a large enough effect; inconclusive means small, poorly fitted or top-dose-only effect, or another doubt; inactive means no such curve, though single readings can be large; an effect the other way counts as inactive or inconclusive. Potency means the concentration at half of the fitted maximal effect.

How did COC(=O)c1scc(C)c1NC(=O)/C=C/C(=O)O do in these assays?
Pf growth 48h: 7.6%; SARS PLP yeast: -5.2%; Sm TGR inh: 1.41µM*; Pf growth 96h: 0.0%

Results for CC(C)(C)NC(=O)C1CCN(S(=O)(=O)c2ccc(Br)cc2)CC1 ?
Pf growth 48h: 9.28µM*; SARS PLP yeast: 0.5%; Sm TGR inh: -6.5%; Pf growth 96h: -9.6%

How did CCn1c(-c2c[nH]c3ccccc23)n[nH]c1=S do in these assays?
Pf growth 48h: 20.5%; SARS PLP yeast: 0.5%; Sm TGR inh: -27.1%

Results for c1ccc(-c2nnc3sc(-c4csc5c4CCCC5)nn23)cc1 ?
Pf growth 48h: 10.4µM*; SARS PLP yeast: -22.0%; Sm TGR inh: -7.2%; Pf growth 96h: 22.6%

Results for c1ccc(-n2nnnc2Cc2nnnn2-c2ccccc2)cc1 ?
Pf growth 48h: inconclusive; SARS PLP yeast: 0.4%; Sm TGR inh: 0.6%; Pf growth 96h: 6.6%

How did O=C(CCCSc1nc(-c2ccco2)cc(C(F)(F)F)n1)Nc1ccc2c(c1)OCO2 do in these assays?
Pf growth 48h: inconclusive; Sm TGR inh: -2.1%; Pf growth 96h: inconclusive

How did O=C(O)c1ccc(/C=C2\SC(=Nc3ccccc3)N(c3ccccc3)C2=O)cc1 do in these assays?
Pf growth 48h: -13.6%; SARS PLP yeast: -0.1%; Sm TGR inh: -30.1%; Pf growth 96h: 0.294µM*

Results for CC(CCc1ccccc1)NC(=O)c1ccc(NC(=O)c2cccc(Br)c2)cc1 (configuration not stated) ?
Pf growth 48h: 14.7µM*; SARS PLP yeast: -9.5%; Sm TGR inh: -3.9%; Pf growth 96h: 9.28µM*

What do the screens show for `Cn1cccc1/C=N/N1CCN(Cc2ccccc2Cl)CC1`?
Pf growth 48h: 3.0%; SARS PLP yeast: -2.8%; Sm TGR inh: 50.1µM*; Pf growth 96h: 20.1%

What do the screens show for `CC(=O)c1cccc(OCC(=O)N2CCN(c3ccc(C(F)(F)F)cn3)CC2)c1`?
Pf growth 48h: -28.3%; SARS PLP yeast: -3.5%; Sm TGR inh: -4.0%; Pf growth 96h: 7.38µM*

How did CCN(C(=O)c1cc(S(=O)(=O)N2CCCC2)cn1C)c1ccc(OC)cc1 do in these assays?
Sm TGR inh: 5.0%

What do the screens show for `COc1ccc(-c2ccc(CCC(=O)O)n2CC(=O)Nc2cccc(OC)c2)cc1`?
Pf growth 48h: -3.5%; SARS PLP yeast: 1.8%; Sm TGR inh: inconclusive; Pf growth 96h: -4.5%

Results for CCCCn1c(N)c(N(CC(C)C)C(=O)CSCc2c(C)noc2C)c(=O)[nH]c1=O ?
Pf growth 48h: -13.9%; SARS PLP yeast: -6.1%; Sm TGR inh: 5.6%; Pf growth 96h: inconclusive

What do the screens show for `CCC(CC)c1nn2c(=O)cc(COc3ccc(NC(=O)c4ccc(Cl)cc4)cc3)nc2s1`?
Sm TGR inh: -0.2%

What do the screens show for `COc1cc(OC)c(NS(=O)(=O)c2ccc3c(c2)NC(=O)CO3)cc1Cl`?
Pf growth 48h: 3.6%; SARS PLP yeast: 0.2%; Sm TGR inh: -3.6%; Pf growth 96h: 10.4µM*

What do the screens show for `O=C(O)c1ccc2c(=O)[nH]c(CCl)nc2c1`?
Pf growth 48h: inconclusive; SARS PLP yeast: -4.1%; Sm TGR inh: -25.9%; Pf growth 96h: 13.1µM*

How did CCc1ccc(NC(=O)CSC2=Nc3ccccc3C3=NC(CC(=O)NCc4cccs4)C(=O)N23)cc1 (configuration not stated) do in these assays?
Sm TGR inh: 3.9%

How did CCOC(=O)c1ccc(NC(=O)c2c(NCc3cccs3)sc3c2CCCCC3)cc1 do in these assays?
Sm TGR inh: 14.1µM*

From PubChem
